# Screening results: PubChem BioAssay, National Center for Advancing Translational Sciences (NCATS)
# Sampled rows, rich in hits. Any-hit rate of the full collection: about 6.6%.
# HT1080 IDH1KD tx: HT-1080 IDH1 knockdown cell toxicity (counter line); HT-1080 IDH1 knockdown viability, ATP luminescence, 48 h; Potency, µM (highest dose often 46.1 µM), without a hit: at the top dose activity, negative = toxicity, actives largely listed as cytotoxic; 2% of 360,000 active; AID 686971;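 further: 0% = DMSO wells and -100% = cell-free medium wells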
#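 Cytotoxicity counter-line: IDH1KD HT-1080, 48 h, CellTiter-Glo. Curves classed by r2, magnitude and activity.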
# HT1080NT lethal: kills 2HG-producing HT-1080-NT fibrosarcoma cells; HT-1080-NT fibrosarcoma viability, CellTiter-Glo ATP luminescence, 48 h; Potency, µM (series often up to 46.1 µM), for inactives: at the top dose activity, negative = less viability, hits mostly cytotoxic; 1.6% of 360,000 active; AID 686970;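 further: NT is the 2HG producing partner of a matched IDH1 knockdown line; 0% = DMSO-treated cells and -100% = media-only wells without cells; nearly all actives have a fitted effect of over 55% in size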
#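 Toxicity toward the 2HG-producing NT line was scored as %Activity, normalised to DMSO and no-cell wells, from CellTiter-Glo luminescence after 48 hours' treatment.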
# HepG2 viability: counter-screen for TGF-b inhibitors: cytotoxicity in HepG2 cells; HepG2 CAGA-GFP viability, ATP luminescence, 18 h; Potency, µM (highest dose often 46.1 µM), for inactives: at the highest dose activity change, negative = cytotoxicity, usual class: cytotoxic; 0.76% of 410,000 active
#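 CellTiter-Glo luminescence gave cytotoxicity after 18 hours at 37 degrees C. The cells were HepG2 CAGA-GFP in 1% FBS DMEM, stimulated with 500 pg/mL TGF-beta after compound addition. %Activity was normalised to no-cell wells (complete cell-killing) and DMSO (no toxicity), and curves were fitted and classified.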
# KB-V1 cytotox: kills drug-selected multidrug resistant KB-V1 cells; KB-V1 MDR cells viability, CellTiter-Glo, 72 h; Potency, µM (series often up to 46.1 µM), actives largely listed as cytotoxic; 3.4% of 400,000 active; AID 1347076; further: on the % scale 0 is the no-effect control and ±100 the full control effect; nearly all actives have a fitted effect of over 60% in size
#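 KB-V1 cells (P-gp-expressing MDR subline of KB-3-1) in phenol-red-free DMEM with 10% FBS were exposed to library compounds over a concentration series for 72 h at 37 degrees C. Viability read by CellTiter-Glo luminescence; concentration-effect curves fitted after normalization.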
# TGFb inhibitor: TGF-b pathway inhibition; HepG2 CAGA-GFP TGF-b/SMAD3 reporter, GFP fluorescence, 18 h; TGF-beta stimulated, 500 pg/mL final; Potency, µM (highest dose often 46.1 µM), inactives show at the highest dose activity, negative = inhibition, actives largely listed as inhibitors; 1.2% of 410,000 active; AID 588855; further: on the % scale 0 is the no-effect control and ±100 the full control effect; nearly all actives have a fitted effect of over 65% in size
#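 GFP signal (ex488/em500-530) from TGF-beta-stimulated HEPG2 CAGA-GFP cells, 500 pg/mL final, 18 h at 37 degrees C in DMEM plus 1% FBS, normalized to unstimulated and DMSO-stimulated controls.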
# KB-3-1 cytotox: kills parental KB-3-1 adenocarcinoma cells; KB-3-1 viability, CellTiter-Glo ATP luminescence, 72 h; Potency, µM (doses to about 46.1 µM), usual class: cytotoxic; 1.4% of 400,000 active; AID 1347075; further: on the % scale 0 is the no-effect control and ±100 the full control effect; nearly all actives have a fitted effect of over 60% in size
#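 Multi-concentration cytotoxicity screen in KB-3-1 cells grown in DMEM lacking phenol red with 10% FBS. After 72 h at 37 °C with compound, ATP-dependent luminescence was recorded.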
# Active calls of the source: *; i = inactive; u = inconclusive; x = not tested or not shown; [ ] = another dose, or the depositor's remark. The call rests on the fitted dose curve; in most records, active means well fitted curve in the direction sought with a large enough effect; inconclusive means small, poorly fitted or top-dose-only effect, or another doubt; inactive means no such curve, though single readings can be large; an effect the other way counts as inactive or inconclusive. Potency means the concentration at half of the fitted maximal effect.
SMILES,HT1080 IDH1KD tx,HT1080NT lethal,HepG2 viability,KB-V1 cytotox,TGFb inhibitor,KB-3-1 cytotox
CCN1CCc2nc(NC(=O)c3ccccc3)sc2C1,3%,-7%,1%,u,0%,i
Clc1ccc2c(c1)-c1ccccc1C1=NCCN12,18µM*,u,-3%,8.2µM*,u,10µM*
COc1ccc2ccccc2c1/C=N/Nc1ccc(Cl)c(C(=O)O)c1,1%,4%,-4%,i,-15%,i
Cc1ccc(NC2=C(NC(=O)c3ccccc3)C(=O)c3ccccc3C2=O)cc1Cl,-16%,-18%,16µM*,u,11µM*,u
CCC(C)NC(=O)c1cn(CC)c2ccc(S(=O)(=O)N3CCc4ccccc4C3)cc2c1=O (stereo not drawn),x,x,-25%,i,u,i
Cc1cccc(N2CCN(C(=O)N3CCOCC3)CC2)c1C,u,16µM*,5%,u,-2%,21µM*
Cc1cc(C)nc(SCC(=O)c2ccc(O)c(O)c2)n1,-13%,-6%,-11%,i,1%,i
COC(=O)c1cc2c(ccn2-c2ccc(F)cc2)n1Cc1ccc(OC)cc1,0%,-3%,-1%,u,-11%,i
CN(CC(=O)Nc1ccc(F)cc1)C(=O)COC(=O)c1cc(Br)c(Br)s1,0%,-1%,-3%,i,12%,i
CCOc1ccc(Nc2cc(=O)oc3ccccc23)cc1,-24%,-26%,-4%,13µM*,-17%,i
Cc1nc2c(OCc3ccc(C(F)(F)F)cc3)cccn2c1N(C)Cc1cccs1,26µM*,u,-101%,u,u,i
O=C(Cn1c(C(=O)N2CCN(C3CCCCC3)CC2)cc2sccc21)c1ccccc1,u,u,-17%,6.5µM*,-16%,u
COC(=O)c1sc(=S)n(-c2ccccc2OC)c1N,0%,2%,-29%,i,-5%,i
Cc1cccc(C(=O)N[C@H](C(=O)Nc2ncc(C)s2)C(C)C)c1,-25%,-23%,7%,16µM*,11µM*,u
Cc1ccccc1CN1C(=O)c2ccccc2S(=O)(=O)c2ccc(C(=O)OCC3CCCO3)cc21 (stereo not drawn),x,x,-1%,i,-13%,i
CCCOc1cccc(C(=O)Nc2ccc(-c3cc4ccccc4oc3=O)c(C)c2)c1,x,x,-26%,u,-10%,i
CN1/C(=C/c2cccc[n+]2CCO)Sc2ccccc21,-4%,-2%,-30%,i,-25%,u
COc1ccccc1CNCC(O)(c1ccc(Cl)cc1)c1ccc(Cl)cc1,11µM*,13µM*,-103%,u,u,i
CC1=C([N+](=O)[O-])C(c2cccc(Br)c2)C2=C(N1)c1ccccc1C2=O (stereo not drawn),1.3µM*,1.3µM*,-32%,u,u,1.6µM*
CCOC(=O)c1[nH]c(C)c(C(=O)Nc2ccc(C)c(Cl)c2)c1C,13µM*,0%[9.24 µM],-32%,i,5%,u
O=C(c1ccc(F)cc1)c1cn(Cc2ccccc2)c2cc3c(cc2c1=O)OCO3,x,x,-7%,i,3%,i
O=C(NCCc1ccccc1)c1ccc2c(c1)N(Cc1ccccc1)C(=O)c1ccccc1S2=O (stereo not drawn),x,x,-10%,x,0%,x
C/C(CC(=O)Nc1ccc(Cl)c(C(F)(F)F)c1)=N\NC(=O)c1cc2ccccc2cc1O,16µM*,u,-37%,u,u,u
O=C(C1COc2ccccc2O1)N(Cc1cccnc1)c1nc2ccc(F)cc2s1 (stereo not drawn),x,x,-11%,x,2%,x
OCC1OC(n2cnc3ncccc32)C(O)C1O (stereo not drawn),u,21µM*,-31%,i,u,i
SMILES,HT1080 IDH1KD tx,HT1080NT lethal,HepG2 viability,KB-V1 cytotox,TGFb inhibitor,KB-3-1 cytotox
CN1CCN(C(=O)c2cc(COc3ccc(F)cc3Cl)on2)CC1c1ccccc1 (stereo not drawn),u,-19%,-2%,i,u,16µM*
N#Cc1cnc2nc1NCCCCCCC2,5%,11%,-5%,5.2µM*,7%,u
Oc1cccc(/C=N/N(Cc2ccccc2)c2ccccc2)c1,18µM*,u,13µM*,u,u,i
Cc1nc(N2CCN(C(=O)c3ccco3)CC2)c2c3c(sc2n1)CC(C)CC3 (stereo not drawn),u,-16%,-15%,8.2µM*,u,i
O=C1CCN(Cl)C(=O)N1Cl,20%,0%,x,i,x,i
CCOc1cc(-c2nnc(SCC(=O)NCCCOC)nc2-c2ccc(OC)c(OCC)c2)ccc1OC,x,x,0%,i,32%,i
Cc1ccc(S(=O)(=O)N2CCC(CN3C(=O)c4cccc5cccc(c45)C3=O)CC2)cc1,3%,6%,-21%,i,-3%,i
Cc1oc(-c2ccc(C(=O)N(C)Cc3ccccc3)cc2)nc1CN1CCc2ccccc21,x,x,-6%,13µM*,u,15µM*
CCn1c(CCC(=O)Nc2cc(F)ccc2C)nc2cc(S(=O)(=O)N(C)C)ccc21,5%,8%,1%,i,-9%,i
CC(=O)c1cccc(NC(=O)N2CCC(CN3CCCCC3)CC2)c1,x,x,-3%,i,32%,i
O=C(NC1CCN(Cc2ccccc2)CC1)c1cccc(S(=O)(=O)Nc2ccc(SC(F)F)cc2)c1,-19%,u,-84%,i,11µM*,u
O=C(/C=C/c1ccco1)Nc1cccnc1,21%,24%,-18%,i,-11%,i
COc1ccc(CNC(=O)c2cc(S(=O)(=O)N3CCCCC3)ccc2N2CCOCC2)cc1OC,-11%,3%,-7%,23µM*,-17%,i
Cc1cc2c(c(C)c1Cl)C(c1ccc3c(c1)OCO3)CC(O)(c1ccccc1)O2 (stereo not drawn),x,x,18µM*,x,20µM*,x
Cc1cc(CNC(=O)c2ccc3nc(Cc4ccccc4F)oc3c2)nn1C,13%,13%,0%,i,-11%,u
Oc1ccc(N2CCN(C(c3ccc(Cl)cc3)c3nnnn3Cc3ccc(F)cc3)CC2)cc1 (stereo not drawn),x,x,4%,i,u,u
